# System: XIP peptide (Xip251-270)
# Assay: small-molecule binders of XIP peptide, primary screen, biochemical, small-molecule microarray, fluorescence 635/667 nm, 0.5 µg/mL protein (AID 1183)
# Conditions: small-molecule microarray binding, fluorescence 635 nm; higher = more signal
row,SMILES,composite z-score
1,O=C1O[C@@H](c2ccccc2)[C@@H](c2ccccc2)N2[C@@H](c3ccc(O)cc3)[C@]3(C(=O)Nc4ccc(C#CCCO)cc43)[C@@H](C(=O)Nc3nc4ccccc4s3)[C@H]12,0.732
2,C=CCOC(=O)[C@@H]1[C@H]2C(=O)O[C@H](c3ccccc3)[C@H](c3ccccc3)N2[C@H](c2ccc(OCCOC(=O)[C@H]3C[C@H]4C(=O)N[C@@H](CCCCN(C)C)C(=O)N4[C@H]3c3cccc(OCCO)c3)cc2)[C@@]12C(=O)Nc1ccc(I)cc12,0.817
3,Cc1c(NC(=O)/C(C#N)=C/C=C/c2ccc(N(C)C)cc2)c(=O)n(-c2ccccc2)n1C,0.7
4,O=C1C2C=CC(C(O)c3cc(C(F)(F)F)cc(C(F)(F)F)c3)N(Nc3ccc([N+](=O)[O-])cc3)C2C(=O)N1c1ccccc1 (configuration not stated),0.802
5,O=C1NC(=O)C2C1C=CC(C(O)c1cc(C(F)(F)F)cc(C(F)(F)F)c1)N2Nc1ccc(Cl)cc1Cl (configuration not stated),0.154
6,CO[C@H]1O[C@H](CO)[C@@H](OC(=O)Nc2ccccc2-c2ccccc2)[C@H](OC(=O)Nc2ccc3c(c2)OCO3)[C@@H]1OC(=O)Nc1ccc2c(c1)OCO2,0.801
7,Cc1ccc(F)cc1S(=O)(=O)N[C@@H]1CCN(Cc2ccc(Oc3ccccc3)cc2)C1,-0.0723
8,CCOC(=O)C1=CC[C@@H](c2ccccc2)N(S(=O)(=O)c2ccc(C)cc2)C1,-0.654
9,Cc1ccc(S[C@]2(C(=O)NCC(F)(F)F)CC(=O)N(Cc3ccccc3)[C@@H]2c2ccc(CO)cc2)cc1,0.5
10,CC(C)CNC(=O)[C@@H]1c2ccccc2C(=O)N(Cc2cc(F)cc(C(F)(F)F)c2)[C@H]1c1ccc(CO)cc1,0.891
11,CCN(CC)c1ccc(N2CC=CC34O[C@@H]5/C=C\CCC(C)OC(=O)C5[C@H]3C(=O)N(CCO)[C@@H]4C2=O)cc1 (some centres not stated),0.461
12,COc1ccccc1CN1C(=O)c2ccccc2[C@@H](C(=O)NC(C)C)[C@@H]1c1ccc(CO)cc1,0.905
13,[N-]=[N+]=NCc1ccccc1[C@H]1OC(c2ccc(OCCCO)cc2)=N[C@@]1(CCS(=O)(=O)c1ccccc1)C(N)=O,0.558
14,C=CCOC(=O)[C@@H]1[C@H]2C(=O)O[C@H](c3ccccc3)[C@H](c3ccccc3)N2[C@H](c2ccc(OCCOC(=O)[C@H]3C[C@H]4C(=O)N[C@@H](CCCC[N+](C)(C)C)C(=O)N4[C@H]3c3ccc(O)cc3)cc2)[C@@]12C(=O)Nc1ccc(I)cc12,0.873
15,C=C(CCCC)/C(=C/C[C@@H](OC(C)=O)c1ccc(CO)o1)c1cc(C(=O)OC)ccc1OC,0.778
16,CC(C)C(O)C1C=CC2C(=O)N(C)C(=O)C2N1N(c1ccccc1)c1ccccc1 (configuration not stated),0.123
17,C=CCNC(=O)[C@@H]1[C@H]2C(=O)O[C@H](c3ccccc3)[C@H](c3ccccc3)N2[C@H](c2ccc(OCCO)cc2)[C@@]12C(=O)N(C(=O)OCCOC)c1ccc(C#CC3=CCCCC3)cc12,0.659
18,COCCOC(=O)N1C(=O)[C@@]2(c3cc(C#Cc4ccc(OC)cc4)ccc31)[C@H](C(=O)N1CCCCCCC1)[C@H]1C(=O)O[C@H](c3ccccc3)[C@H](c3ccccc3)N1[C@@H]2c1ccc(O)cc1,0.669
19,COC(=O)Cn1c(C(=O)N2CCCC2)cc2c1C[C@H]1CN(C(=O)c3ccccc3)[C@@](Cc3ccc(F)cc3)(C(=O)OC)[C@@H]21,0.513
20,NCCCCCNC(=O)[C@@H]1C[C@@H]2C(=O)N[C@@H](CCCCN)C(=O)N2[C@@H]1c1cccc(OCCO)c1,0.793
21,Cc1ccc(S[C@]2(C(=O)NC(C)C)CC(=O)N(Cc3ccccc3C(F)(F)F)[C@@H]2c2ccc(CO)cc2I)cc1,0.582
22,COCCOC(=O)N1C(=O)[C@@]2(c3cc(C#CC4(O)CCCCCC4)ccc31)[C@H](C(N)=O)[C@H]1C(=O)O[C@H](c3ccccc3)[C@H](c3ccccc3)N1[C@@H]2c1ccccc1OCCO,0.792
23,C=CC[C@H](OC(=O)Nc1ccc(OC)cc1)c1ccc(O)c2ccccc12,0.616
24,COCC(=C=CC[C@H](O)c1cccc(OCCO)c1)C[C@H](O)c1ccccn1,0.157
25,C=CC[C@@]1(C(=O)N2CCCCC2)N=C(c2ccc(OCCCO)cc2)O[C@@H]1c1ccccc1,0.735
26,COCCCNC(=O)[C@@H]1c2ccccc2C(=O)N(Cc2ccccc2C(F)(F)F)[C@H]1c1ccc(CO)cc1,-0.149
27,COc1ccc([Si](C)(C)[C@H]2[C@H](CCO)O[C@@]3(C(=O)N(Cc4cccc(N5CCCCC5=O)c4)c4ccccc43)[C@@H]2C)cc1,0.589

# — PubChem BioAssay
